This is an account of results in PubChem BioAssay AID1347426 (Functional Genomics Laboratory (NCATS/FGL), 2020).

Out of some 31,000 sequences screened, about 1,400 (4.5%) were called active. Many of the other results were omitted from the sample, so actives are more common in it than they were. Values without a mark were called inactive.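 How the source made its calls: active means median seed-adjusted z-score above 1 or below -1; inactive means the rest.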

The nature of this test: Novel Modifiers of Survival Motor Neuron (SMN) Protein: Gene Identification via Genome-wide siRNA Screen. The conditions noted are these: HEK293T SMN2-luciferase reporter, siRNA knockdown, 72 h; actives lie on both sides. An excerpt:
Spinal muscular atrophy (SMA) is the most common neuromuscular autosomal recessive disorder and one of the leading genetic causes of infant death. SMA results from mutations inducing loss of function or deletion in the survival of motor neuron-1 gene (SMN1), leading to deficiency of the survival motor neuron (SMN) protein. Although a second nearly identical gene, SMN2, is retained in humans, its expression primarily produces an aberrantly spliced isoform that is largely unstable and quickly degraded. We performed a genome-wide RNAi screen using a cell-based reporter assay to identify genes and pathways that modulate SMN protein stability. The screen identified over 200 genes that led to the greatest increase or decrease in luciferase expression.
Using HEK293T cells stably expressing a luciferase reporter that combines the promoter and splicing based cassettes in tandem with the major portion of the native SMN2 cDNA with luciferase, we performed a genome-wide RNAi screen to identify modulators of SMN protein levels. Luciferase is expressed when full-length SMN protein is generated with luminescence signal proportional to SMN protein levels. Our luciferase-based reporter assay was used to screen Ambion Silencer Select Human Druggable Genome siRNA library (10418 genes, 3 unique siRNAs per gene) using lipid-based reverse transfection.
Briefly, 1 pmol of each siRNA was spotted to a well of a 384-well plate (Corning, Corning, NY) and 20 microL of serum-free DMEM containing […] of Lipofectamine RNAiMax (Life Technologies, Carlsbad, CA) was then added to each well. Transfected cells were maintained at 37 degrees C in 5% CO2 for 72 hours, 20 microL of ONE-Glo Reagent (Promega) was added to wells for luciferase quantification. Raw luminescence reads were normalized to Ambion(R) Silencer(R) Negative Control #2 siRNA, then log10 transformed. A robust statistical measure of median absolute deviation (MAD) to standardize siRNA activities from each screen. Common Seed Analysis was used to help prioritize clean hits as opposed to those appearing to arise from seed based off-target effects. Candidate modulators were defined as the genes having a MAD score greater than 1.0 or less than -1.0.
GGACCUUGGAUUAUCUGAATT against YME1L1: the median seed-adjusted z-score is 0.131.

With GAACAUAUCAAGACCGGUUTT against MED30, the median seed-adjusted z-score is -2.06 (active).

As for GGACUAUGUCUGCCUAUGATT against SCN7A, the median seed-adjusted z-score was 0.

In the case of GGAUAUUACAGCUAUUUGATT against USP10, the median seed-adjusted z-score was 0.182.

In the case of GGCUAGUGAUAUACUAUAUTT against RPS6KA6, the median seed-adjusted z-score was -0.0821.

Regarding ACCUCUACGUGGUCAGCUATT against DPP9, the median seed-adjusted z-score is -0.224.

As for CCUUAUCCGAGAAUACAUUTT against TUBAL3, the median seed-adjusted z-score is 1.05 (active).

Regarding GCUCGUGAUUGAUGCUGCATT against NGB, the median seed-adjusted z-score was 0.

Consider GCUUGACCCUUAGACGGAATT against LILRB3, for which the median seed-adjusted z-score was 0.0304.

As for CUACCUUACUUUAACAUUATT against KCNS3, the median seed-adjusted z-score is 0.103.

On to ACAGUGUAUUCAAACAGUATT against NGF, for which the median seed-adjusted z-score was -0.325.

On to GCUCAGAAGCAGUAAUGCATT against PQBP1, for which the median seed-adjusted z-score is -1.12 (active).

Take GCUGCGGCAUGAUCACUAATT against LBXCOR1: the median seed-adjusted z-score was 0.0938.

CAGUUAUACUCAGAAGAGATT against ZNF155: the median seed-adjusted z-score was 0.698.

GCACUACGGACCAUAGUUATT against NRF1: the median seed-adjusted z-score was 0.608.

Regarding UGAGUUCUUUAGGACCGAATT against MFAP3L, the median seed-adjusted z-score was 1.03 (active).

For GGUACUCGGUGGAAACCAATT against CNKSR3, the median seed-adjusted z-score is 0.

As for GGUGAAGGUAGAUCAAAGATT against EIF2AK2, the median seed-adjusted z-score was 0.419.

GGACCUGAUUGAUGCCGUCTT against PYCR1: the median seed-adjusted z-score was -0.171.

With CAUUGUCGUUGGUGCAGUATT against ADCY10, the median seed-adjusted z-score was -0.573.

For the sequence GGAAAAAUAUCCAGCAAAATT against UBE2E2, the median seed-adjusted z-score was -1.77 (active).

On to GCAGUGACCUUCAAAGUGATT against PTPRN2, for which the median seed-adjusted z-score is -0.104.

Consider GCAAAGACCAUAAGAUUUATT against MYST1, for which the median seed-adjusted z-score is 0.

Take GCAACAUCCUCAUUGUAUUTT against MCHR2: the median seed-adjusted z-score was -0.658.

As to GCACAGAGGAACGAACUAATT against PSMC5, the median seed-adjusted z-score was -1.06 (active).

As for CCACUGUACUGAGUGACCATT against HECTD3, the median seed-adjusted z-score was 0.

With CUGUCGCUGUCUGACCAGATT against ESRRA, the median seed-adjusted z-score is -0.833.

Turning to AGAUCAAGGUGUACGAGAUTT against KIF26A, the median seed-adjusted z-score was -0.428.

In the case of CAAUAGGAUUAUCAUGAGATT against MRS2, the median seed-adjusted z-score was 1.38 (active).

Consider GUCUGCUUUGUAUAGAUAATT against KLRC3, for which the median seed-adjusted z-score is 0.833.
